This excerpt belongs to a sample that is enriched for hits.
Anesthetic bind – qHTS Assay for Identification of Novel General Anesthetics. Ferritin light chain (Equus caballus), P02791. apoferritin/1-aminoanthracene competitive binding, fluorescence. Potency, µM (doses to about 77.5 µM), for the others: at the highest dose activity change, negative = displacement, usual class: inhibitors. 350,000 compounds, 0.074% hits. AID 485281, 2010; further: potency means the concentration at half of the fitted maximal effect; on the % scale 0 is the no-effect control and ±100 the full control effect; nearly all actives have a fitted effect of over 20% in size
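Apoferritin-based anesthetic binding model; compound displacement of fluorescent 1-AMA measured as endpoint fluorescence after 10 minutes at room temperature, scaled to free-ligand and complex controls.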
ClpP mod – qHTS Assay for Activators of ClpP. ATP-dependent Clp protease proteolytic subunit (Bacillus subtilis (strain 168)), P80244. purified B. subtilis ClpP, FRET peptide cleavage, 20 min. Potency, µM (doses to about 57.5 µM), inactives show at the top dose activity change, negative = active. 340,000 compounds, 1.9% hits. AID 651965, 2013; active means well fitted falling curve with a large enough effect; inconclusive means small, poorly fitted or top-dose-only effect; inactive means no such curve, though single readings can be large or run the other way; further: potency means the concentration at half of the fitted maximal effect; the source files actives as falling curves though it sought activators and does not explain the sign; nearly all actives have a fitted effect of over 65% in size
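FRET quenching reversal measured ClpP activation: 10 microg/mL B. subtilis ClpP at pH 8 with the FRET-FV decapeptide, read at 430 nm after 320 nm excitation. The 20-min minus 0-min signal was scaled between DMSO/no-enzyme wells and ADEP (5.8 microM final).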
Glioma ERSR ind – qHTS for Inducers of the Endoplasmic Reticulum Stress Response (ERSR) in Human Glioma: qHTS; U87-MG GRP78 promoter luciferase reporter, 16 h; AID 602332, 2012; 420,000 compounds, 0.02% hits; Potency, µM, for the others: top-dose activation, actives largely listed as activators; further: potency means the concentration at half of the fitted maximal effect; series mostly up to about 76 µM; % of control where 0% means no effect; nearly all actives have a fitted effect of over 35% in size
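Stably transfected U87-MG glioma cells carrying a GRP78-based luciferase sensor; 16 h compound incubation. Luminescence end-point read 10 min after Bright-Glo addition at room temperature.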
N370S GC mod – qHTS Assay for Inhibitors and Activators of N370S glucocerebrosidase as a Potential Chaperone Treatment of Gaucher Disease; 330,000 compounds, 0.092% hits; AID 2101, 2009; N370S GC spleen homogenate, 4MU-glucoside fluorescence; Potency, µM (top dose mostly 59.4 µM), inactives show at the highest dose activity change, negative = inhibition, actives largely listed as inhibitors;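 further: potency means the concentration at half of the fitted maximal effect; 0% = full enzyme activity and -100% = no enzyme basal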
CBFb-RUNX1 inh – qHTS Assay for Compounds Blocking the Interaction Between CBF-beta and RUNX1 for the Treatment of Acute Myeloid Leukemia | Runt-related transcription factor 1 (Homo sapiens) + Core-binding factor subunit beta … | Potency, µM (top dose mostly 59.8 µM), for the others: top-dose activity, negative = inhibition, most hits filed as inhibitors | AID 1477, 2009 | 230,000 tested, under 10 active | AlphaScreen CBFb-His/RUNX1-biotin binding, biochemical; further: % of control where 0% means no effect
Target sequence (Q01196 whole entry, looked up): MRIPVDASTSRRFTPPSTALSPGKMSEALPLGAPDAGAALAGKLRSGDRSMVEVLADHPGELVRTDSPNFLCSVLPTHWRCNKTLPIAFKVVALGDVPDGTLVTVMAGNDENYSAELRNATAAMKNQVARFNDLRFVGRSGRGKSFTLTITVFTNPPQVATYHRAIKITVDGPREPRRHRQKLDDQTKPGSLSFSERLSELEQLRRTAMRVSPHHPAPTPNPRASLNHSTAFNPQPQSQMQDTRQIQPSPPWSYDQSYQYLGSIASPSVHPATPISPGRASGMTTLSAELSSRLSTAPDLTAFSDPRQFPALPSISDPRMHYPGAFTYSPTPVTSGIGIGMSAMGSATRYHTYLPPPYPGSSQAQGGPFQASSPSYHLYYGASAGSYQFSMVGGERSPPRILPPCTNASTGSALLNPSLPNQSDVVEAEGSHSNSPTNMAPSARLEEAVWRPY
Target sequence (Q13951 whole entry, looked up): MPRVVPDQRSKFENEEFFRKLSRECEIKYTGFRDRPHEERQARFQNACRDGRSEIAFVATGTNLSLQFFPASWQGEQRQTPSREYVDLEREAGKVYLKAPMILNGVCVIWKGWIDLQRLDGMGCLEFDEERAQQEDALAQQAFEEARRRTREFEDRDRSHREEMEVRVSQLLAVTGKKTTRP
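Room-temperature protein-protein interaction test with 30 nM each of His-tagged CBF-beta and biotinylated RUNX1, 15 min with compound, then 90 min with nickel plus streptavidin beads. Signal read in AlphaScreen mode.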
a7 integrin act – qHTS for Activators of Integrin-Mediated Alleviation for Muscular Dystrophy; alpha7betagal myoblasts, beta-gal FDG fluorescence, 48 h; Potency, µM (titrated, usually from 38.3 µM), for inactives: at the top dose activation, actives largely listed as activators; 350,000 compounds, 0.064% hits; AID 624291, 2012;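 further: potency means the concentration at half of the fitted maximal effect; 100% = response of the positive control SU9516; nearly all actives have a fitted effect of over 60% in size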
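Alpha7betagal+/- myoblasts (passage 13) were plated 16-24 hr, then exposed to compounds (1:260 dilution of DMSO stock) for 48 hours at 37C. After MPER lysis, β-galactosidase reporter activity was read as FDG fluorescence (ex 480/em 540) after 30 minutes.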
* hit, by the source's call; ? = inconclusive; nt = no result shown. Unless noted, the call rests on the fitted dose curve; in most records, active means well fitted curve in the direction sought with a large enough effect; inconclusive means small, poorly fitted or top-dose-only effect, or another doubt; inactive means no such curve, though single readings can be large; an effect the other way counts as inactive or inconclusive.

SMILES	Anesthetic bind	ClpP mod	Glioma ERSR ind	N370S GC mod	CBFb-RUNX1 inh	a7 integrin act
COc1ccc2nc3c(cc2c1)c(NC(=O)C1CCCO1)nn3CC(C)C (stereo not drawn)	330.2%	22.4µM*	1.3%	5.5%	29.5%	-49.0%
COc1cc(=O)n2c(c1C(=O)NCc1ccco1)CCN(C(=O)c1c(F)ccc(F)c1F)CC2	nt	nt	2.1%	nt	nt	nt
COc1ccc(F)c(Cn2cnc3c(cnn3C(C)(C)C)c2=O)c1Cl	nt	nt	-1.1%	nt	nt	nt
CCOC(=O)CCSCC(=O)N1N=C(c2cccs2)CC1c1ccc(C)cc1 (stereo not drawn)	-10.8%	28.2µM*	-1.0%	2.4%	1.4%	-11.6%
COC(=O)Cn1c(=NC(=O)c2ccc(S(=O)(=O)N3CCc4ccccc4C3)cc2)sc2cc(OC)ccc21	0.0%	-22.7%	-4.2%	13.4%	3.3%	3.4%
Cc1ccccc1-c1ccc(CN2CCc3nnc(CNC(=O)c4ccccn4)n3CC2)cc1	nt	nt	-3.9%	nt	nt	nt
Clc1ccc2nc(-c3ccc(Br)s3)cn2c1	-12.7%	20µM*	-9.3%	1.7%	4.5%	?
CCCN(C)CCCOc1cc2nc(N3CCCN(C)CC3)nc(NC3CCN(C)CC3)c2cc1OC	nt	4.3%	-6.3%	nt	nt	nt
O=C(NCc1cccnc1)C(=O)NCC(c1ccco1)N1CCN(c2ccccc2F)CC1 (stereo not drawn)	-1.4%	17.8µM*	-3.2%	3.3%	-1.7%	-19.0%
Brc1ccc(C2C3=C(Nc4ncnn42)c2ccccc2OC3c2ccncc2)cc1 (stereo not drawn)	-7.3%	-25.9%	-1.1%	14.1µM*	-13.1%	3.1%
Cc1cc(O)c2c(C)c(CC(=O)N3CCCCC3)c(=O)oc2c1	0.2%	1.3%	-2.6%	nt	nt	nt
O=C(COc1coc(CN2CCc3ccccc3C2)cc1=O)N1CCOCC1	nt	28.2µM*	-1.3%	-3.2%	nt	20.0%
COc1ccccc1-c1ccnc(-n2ncc(C(=O)N3CCCCC3c3cccnc3)c2C)n1 (stereo not drawn)	nt	nt	2.2%	nt	nt	nt
CCCCSc1ccc2nc(-c3ccc(C#N)cc3)cn2c1	314.3%	?	0.2%	?	16.9%	13.9%
CC(C)C(=O)Nc1ccc([N+](=O)[O-])cc1Br	-3.5%	35.5µM*	-3.8%	18.5%	-1.6%	15.8%
O=C(COc1cc2oc(=O)c3c(c2cc1Cl)CCC3)NCC1CCC(C(=O)O)CC1 (stereo not drawn)	1.3%	-17.0%	-2.5%	13.6%	nt	?
Cc1cc(-c2ccccc2)nc2[n+]1CCN2C	8.5%	28.2µM*	-0.8%	-3.4%	-1.9%	-45.8%
COc1ccc(C(=O)NCCN2Cc3ccccc3OC(c3ccsc3)C2)c(OC)n1 (stereo not drawn)	nt	nt	-3.0%	nt	nt	nt
Cc1ccc(OCC(=O)N(Cc2ccccc2)C(C)(C)C)c([N+](=O)[O-])n1	0.3%	-1.6%	0.6%	9.9%	0.7%	-13.1%
Cc1oc(-c2ccccc2NC(=O)C2CCC2)nc1CNC(=O)c1ccccn1	nt	nt	6.1%	nt	nt	nt
COc1ccc(C(=O)NCCN2Cc3cc(C)ccc3OC(C)C2)c(OC)n1 (stereo not drawn)	nt	nt	-3.6%	nt	nt	nt
COCc1c(C(=O)N2CCN(c3ccccc3O)CC2)cnn1-c1nccc(-c2cccs2)n1	nt	nt	-2.8%	nt	nt	nt
CN1CCN(C(=O)c2cc3c(ccc4ccccc43)oc2=O)CC1	353.6%	12.6µM*	-4.5%	22.7%	5.9%	2.9%
